Laboratory results taken from PubChem BioAssay (NCATS).
Values without a mark were called inactive. Results filed as inconclusive are left out. Activity calls are given as the source filed them. Unless noted, calls follow the shape of the dose curve; as a rule, active = well fitted curve in the direction sought with a large enough effect; inconclusive = small, poorly fitted or top-dose-only effect, or another doubt; inactive = no such curve, though single readings can be large; an effect the other way counts as inactive or inconclusive.

How the values were obtained:
[1] = biological target: Lysosomal acid glucosylceramidase (Homo sapiens) (UniProt P04062); experiment: Glucocerebrosidase-p2 (AID 348; in the data active = potency below about 10 µM; also: potency is read from the fitted curve at half-maximal effect); details: purified GBA, blue fluorogenic substrate, 40 min
In short: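 Normal human glucocerebrosidase (0.2 nM) with blue fluorogenic substrate (80 uM final) in citrate/phosphate pH 5.9 with 10mM sodium taurocholate, 0.01% tween-20; 40 min RT, NaOH/glycine stop; fluorescence Ex 365/Em 440; AC50 from a titration from 0.6 nM upwards.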

[2] = biological target: Cytochrome P450 1A2 (Homo sapiens) (UniProt P05177); experiment: p450-cyp1a2 (AID 410; calls by dose curve; also: potency is read from the fitted curve at half-maximal effect); details: recombinant CYP1A2, luciferin-ME demethylation, luminescence; series mostly up to 57 µM
In short: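 O-Demethylation of luciferin 6' methyl ether by human CYP1A2 is monitored as luciferase luminescence. Substrate sits at Km (100uM); enzyme is 20nM. Values are scaled to 57 uM furafylline as maximal inhibition.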

[3] = Stat Signaling Pathway (AID 446; active = well fitted curve in either direction with a large enough effect, not every such curve was filed as active;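 also: ME-180 cervical cancer cells given 40 pM IL-6 alongside compound; SIE-controlled beta-lactamase reporter measured as 460/530 nm FRET emission ratio; % is scaled to controls: 0 for no effect and ±100 for the full control effect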); details: ME-180 SIE beta-lactamase reporter, IL-6 stimulated, 5 h; at 7.69 µM (top of the series) unless noted
In short: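 FRET read-out (405 nm excitation, 460/530 nm emission) of a beta-lactamase reporter under a STAT-inducible element in ME-180 cervical carcinoma cells. Cells with compound receive 40 pM IL-6 for 5 h. Values are normalised to AC90 stimulation and AC90 JAK-inhibitor controls.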

[4] = biological target: Glucocorticoid receptor (Homo sapiens) (UniProt P04150); experiment: GR-GFP Redistribution (AID 450;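 active = compounds whose dose series gives a full or clear partial fitted curve of increased nuclear translocation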; also: potency is read from the fitted curve at half-maximal effect); details: U2OS GR-GFP nuclear translocation, laser cytometry, 2 h
[5] = biological target: Glucocorticoid receptor (Homo sapiens) (UniProt P04150); experiment: GR-EFC Redistribution (AID 451; calls by dose curve; also: potency is read from the fitted curve at half-maximal effect); details: CHO-K1 GR-EFC translocation, beta-gal luminescence, 2 h
In short: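 CHO-K1 cells stably expressing nuclear-localized β-gal enzyme acceptor and GR fused C-terminally to the enzyme donor fragment; ligand-driven nuclear translocation restores β-gal by complementation. Compounds titrated up to 46 uM final, 2 h at 37 °C; luminescence read.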

[6] = biological target: Mitogen-activated protein kinase 10 (Mus musculus) (UniProt Q61831); experiment: JNK3 AlphaScreen Assay (AID 530; active = well fitted curve in either direction with a large enough effect, not every such curve was filed as active;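 also: kinase came from lysate of stimulated human HepG2 cells; signal reports phosphorylation of biotinylated GST-cJun 1-79 at Ser73 with 10 µM ATP; % is scaled to controls: 0 for no effect and ±100 for the full control effect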); details: JNK3 lysate, c-Jun phosphorylation; series mostly up to 57.1 µM
In short: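 Phosphorylation of biotinylated GST-cJun(1-79) at Ser73 is measured by AlphaScreen proximity luminescence. Enzyme is JNK3 in HepG2 lysates activated with interleukin-1beta and tumor necrosis factor alpha; ATP is 10 uM final.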

[7] = biological target: 3',5'-cyclic-AMP phosphodiesterase 4B (Homo sapiens) (UniProt Q07343); experiment: qHTS Assay for Inhibitors of PDE-IV (AID 607; active = well fitted activation curve with a large enough effect in the main read-out, with a control signal flat, not every such curve was filed as active; also: % of control where 0% means no effect); details: HEK293 ACTOne CNG channel cells, membrane potential fluorescence; series mostly up to 22.9 µM
In short: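 Cell-based read-out of cAMP via a modified cyclic nucleotide-gated channel and membrane potential dye (535/590 nm) in HEK293 cells expressing PDE4 endogenously. Compounds tested up to 22.9 uM final; 100 uM RO 20-1724 reference.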

[8] = biological target: Cytochrome P450 3A4 (Homo sapiens) (UniProt P08684); experiment: qHTS Assay for Inhibitors and Substrates of Cytochrome P450 3A4 (AID 884); details: recombinant CYP3A4, Luciferin-PPXE luminescence; series mostly up to 57.1 µM; also: nearly all actives have a fitted effect of over 50% in size; also: potency is read from the fitted curve at half-maximal effect
In short: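 Luminescent readout of luciferin produced by CYP3A4 (20 nM) dealkylation of Luciferin-PPXE, 25 uM (its KM). NADPH-driven reaction ran 60 min at RT after 10 min compound preincubation; data scaled to 57 uM ketoconazole as 100% inhibition.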

[9] = biological target: Cytochrome P450 3A4 (Homo sapiens) (UniProt P08684); experiment: qHTS Assay for Activators of Cytochrome P450 3A4 (AID 885); details: recombinant CYP3A4, Luciferin-PPXE luminescence, 60 min; series mostly up to 57.1 µM; also: nearly all actives have a fitted effect of over 65% in size; also: potency is read from the fitted curve at half-maximal effect
In short: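 Luminescent readout of luciferin formed from 25 uM Luciferin-PPXE (KM level) by 20 nM CYP3A4 in 200 mM KPO4, with 60 min NADPH-driven reaction at room temperature after 10 min compound exposure. Ketoconazole (57 uM) defined 100% inhibition.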

[10] = Primary qHTS for small molecule stabilizers of the endoplasmic reticulum resident proteome: Secreted ER Calcium Modulated Protein (SERCaMP) assay (AID 1508630); details: SH-SY5Y GLuc-SERCaMP (Gaussia luciferase released on ER calcium loss) secretion, thapsigargin, luminescence; series mostly up to 38.4 µM; also: % is scaled to controls: 0 for no effect and ±100 for the full control effect
In short: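 The SH-SY5Y reporter protocol was run at 3 concentrations up to 38.3 uM (primary) or 11 concentrations (follow-up): 16 h compound, 100 nM thapsigargin for 4 h, then extracellular luciferase luminescence.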

[11] = NFAT Signaling Pathway (AID 444; active = well fitted curve in either direction with a large enough effect, not every such curve was filed as active;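 also: carbachol stimulus at about its EC50 of 1 µM final; % is scaled to controls: 0 for no effect and ±100 for the full control effect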); details: Jurkat NFAT-bla M1, carbachol, beta-lactamase ratio, 5 h; at 7.69 µM (top of the series) unless noted
In short: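 Jurkat cells carrying an NFAT-driven β-lactamase reporter and co-transfected muscarinic M1 receptor were treated with compound plus carbachol (1 uM final, an EC50 level) for 5 h at 37 °C. CCF4 loading followed for 1 h at RT; 460/530 nm ratio gave %activity.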

[12] = biological target: Cytochrome P450 2C9 (Homo sapiens) (UniProt P11712); experiment: qHTS Assay for Inhibitors and Substrates of Cytochrome P450 2C9 (AID 883); details: recombinant CYP2C9, luciferin-H luminescence, 60 min; series mostly up to 57.1 µM; also: potency is read from the fitted curve at half-maximal effect; nearly all actives have a fitted effect of over 60% in size
In short: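 A luminogenic readout tracked human CYP2C9 (10nM) converting deoxyluciferin (100uM, at KM) in 25mM KPO4 during 60 min at 37C with regenerated NADPH. Values normalized to 57uM sulphaphenazole as complete inhibition.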

[13] = qHTS Assay for Identification of Small Molecule Agonists for Hypoxia Response Element Signaling Pathway (AID 914; active = well fitted activation curve with a large enough effect in the signal ratio, with a control signal flat, not every such curve was filed as active; the % refers to the signal ratio; also: potency is read from the fitted curve at half-maximal effect); details: ME-180 (cervical carcinoma) HRE-bla reporter, beta-lactamase ratio, CoCl2, 17 h; activation: stronger effect = higher value
In short: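 In Opti-MEM containing 0.5% dialyzed FBS and 10 mM HEPES, ME-180 HRE-bla cells received a compound titration and EC50 CoCl2. They were incubated 17 hours, then CCF4-loaded 2.5 hours at room temperature before ratio reading.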

[14] = biological target: Cytochrome P450 2C19 (Homo sapiens) (UniProt P33261); experiment: qHTS Assay for Inhibitors and Substrates of Cytochrome P450 2C19 (AID 899); details: recombinant CYP2C19, luciferin-H EGE luminescence; series mostly up to 57.1 µM; also: potency is read from the fitted curve at half-maximal effect; nearly all actives have a fitted effect of over 60% in size
In short: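 NADPH-dependent conversion of Luciferin-H EGE (10uM, at KM) by 5nM enzyme in 50mM KPO4, 60 min at 37C following 10 min compound preincubation. Stopped with luciferin detection buffer; luminescence read after 20 min.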

[15] = Confirmation and Secondary Assay for Modulators of Hemoglobin Beta Chain Splicing at IVS2 654 locus (AID 910); details: HeLa EGFP-654 splicing reporter, GFP fluorescence, 48 h; series mostly up to 38.3 µM;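 also: per-well total GFP intensity by laser scanning cytometry after 2-day treatment; % of control where 0% means no effect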
In short: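 HeLa cells stably carrying EGFP interrupted by mutant beta-globin IVS2-654 intron (CMV-driven) were treated with compound for 2 days at 37C; corrected splicing was scored as total peak GFP intensity per well (488 nm excitation, 500-520 nm emission).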

[16] = Confirmation and Secondary Assay for Modulators of Hemoglobin Beta Chain Splicing at IVS2 705 locus (AID 930); details: HeLa EGFP-705 splicing reporter, GFP fluorescence, 48 h; series mostly up to 38.3 µM;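 also: HeLa cells stably expressing the EGFP-705 splicing reporter; GFP fluorescence per well restored by corrected splicing of the IVS2-705 intron in EGFP; % of control where 0% means no effect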
In short: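 Per-well GFP, captured at 1 x 8 µm resolution with 488 nm excitation, served as the read-out for HeLa EGFP-705 cells incubated 2 days with test compound versus DMSO.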

Sequence of Cytochrome P450 1A2 (Homo sapiens) (P05177 whole entry, looked up): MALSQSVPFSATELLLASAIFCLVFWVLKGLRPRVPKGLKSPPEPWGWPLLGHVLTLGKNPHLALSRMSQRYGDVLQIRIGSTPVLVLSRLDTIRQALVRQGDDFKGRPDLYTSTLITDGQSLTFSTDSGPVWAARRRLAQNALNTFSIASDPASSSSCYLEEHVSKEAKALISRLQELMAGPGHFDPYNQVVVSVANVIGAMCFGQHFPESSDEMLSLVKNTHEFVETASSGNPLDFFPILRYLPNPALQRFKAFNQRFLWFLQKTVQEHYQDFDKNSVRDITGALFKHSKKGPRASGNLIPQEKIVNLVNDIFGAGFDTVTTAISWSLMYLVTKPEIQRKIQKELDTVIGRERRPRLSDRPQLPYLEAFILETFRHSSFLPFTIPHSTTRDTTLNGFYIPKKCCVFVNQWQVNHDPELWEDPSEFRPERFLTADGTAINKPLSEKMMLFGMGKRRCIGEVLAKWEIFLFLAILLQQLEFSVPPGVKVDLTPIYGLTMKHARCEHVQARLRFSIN
Sequence of Cytochrome P450 3A4 (Homo sapiens) (P08684 whole entry, looked up): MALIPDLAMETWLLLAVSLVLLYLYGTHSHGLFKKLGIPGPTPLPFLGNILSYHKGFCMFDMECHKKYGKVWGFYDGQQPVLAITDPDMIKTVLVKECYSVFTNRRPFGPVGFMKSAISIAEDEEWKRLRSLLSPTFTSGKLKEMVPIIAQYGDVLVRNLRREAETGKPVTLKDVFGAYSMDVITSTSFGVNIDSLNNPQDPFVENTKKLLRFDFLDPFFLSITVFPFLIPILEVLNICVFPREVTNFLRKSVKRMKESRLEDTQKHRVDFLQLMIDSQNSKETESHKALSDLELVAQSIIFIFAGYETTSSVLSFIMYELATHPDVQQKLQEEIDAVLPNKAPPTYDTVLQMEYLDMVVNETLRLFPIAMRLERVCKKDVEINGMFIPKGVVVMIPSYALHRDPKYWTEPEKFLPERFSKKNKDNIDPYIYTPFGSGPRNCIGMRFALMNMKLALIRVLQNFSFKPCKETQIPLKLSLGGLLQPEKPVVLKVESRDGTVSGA
Sequence of Glucocorticoid receptor (Homo sapiens) (P04150 whole entry, looked up, the tested form may be a part): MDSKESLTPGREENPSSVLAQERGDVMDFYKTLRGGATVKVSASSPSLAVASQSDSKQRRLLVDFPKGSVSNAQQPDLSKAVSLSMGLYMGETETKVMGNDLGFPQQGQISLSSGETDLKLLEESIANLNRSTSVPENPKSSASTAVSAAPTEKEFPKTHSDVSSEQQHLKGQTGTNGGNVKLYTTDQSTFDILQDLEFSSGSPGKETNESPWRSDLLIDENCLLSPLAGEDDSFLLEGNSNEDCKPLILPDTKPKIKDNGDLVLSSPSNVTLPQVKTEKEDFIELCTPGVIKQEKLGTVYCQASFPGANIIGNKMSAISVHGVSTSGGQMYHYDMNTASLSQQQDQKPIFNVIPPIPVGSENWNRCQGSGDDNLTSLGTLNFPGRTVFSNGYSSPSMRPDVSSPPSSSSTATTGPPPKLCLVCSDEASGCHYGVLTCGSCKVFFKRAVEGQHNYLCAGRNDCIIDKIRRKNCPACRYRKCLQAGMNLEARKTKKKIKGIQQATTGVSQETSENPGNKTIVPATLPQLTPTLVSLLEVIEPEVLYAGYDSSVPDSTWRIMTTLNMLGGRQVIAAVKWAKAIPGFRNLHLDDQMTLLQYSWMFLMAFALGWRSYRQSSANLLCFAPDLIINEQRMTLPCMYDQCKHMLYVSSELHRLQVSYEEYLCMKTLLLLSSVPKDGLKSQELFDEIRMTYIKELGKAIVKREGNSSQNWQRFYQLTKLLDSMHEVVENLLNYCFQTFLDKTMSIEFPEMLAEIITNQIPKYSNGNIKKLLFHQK
Sequence of Lysosomal acid glucosylceramidase (Homo sapiens) (P04062 whole entry, looked up): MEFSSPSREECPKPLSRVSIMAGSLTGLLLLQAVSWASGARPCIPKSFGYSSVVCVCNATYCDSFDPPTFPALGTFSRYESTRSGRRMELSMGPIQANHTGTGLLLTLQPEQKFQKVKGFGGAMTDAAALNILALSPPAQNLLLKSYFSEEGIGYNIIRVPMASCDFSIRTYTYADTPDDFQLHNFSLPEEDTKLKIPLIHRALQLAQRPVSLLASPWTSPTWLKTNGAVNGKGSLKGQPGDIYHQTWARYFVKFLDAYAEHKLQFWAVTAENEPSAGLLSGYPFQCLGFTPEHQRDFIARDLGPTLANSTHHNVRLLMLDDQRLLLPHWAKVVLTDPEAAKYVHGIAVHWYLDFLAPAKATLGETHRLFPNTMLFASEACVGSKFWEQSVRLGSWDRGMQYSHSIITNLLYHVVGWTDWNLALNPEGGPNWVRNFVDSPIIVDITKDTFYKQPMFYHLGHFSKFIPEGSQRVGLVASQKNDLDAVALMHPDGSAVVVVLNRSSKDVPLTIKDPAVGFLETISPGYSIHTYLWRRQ
Sequence of 3',5'-cyclic-AMP phosphodiesterase 4B (Homo sapiens) (Q07343 whole entry, looked up): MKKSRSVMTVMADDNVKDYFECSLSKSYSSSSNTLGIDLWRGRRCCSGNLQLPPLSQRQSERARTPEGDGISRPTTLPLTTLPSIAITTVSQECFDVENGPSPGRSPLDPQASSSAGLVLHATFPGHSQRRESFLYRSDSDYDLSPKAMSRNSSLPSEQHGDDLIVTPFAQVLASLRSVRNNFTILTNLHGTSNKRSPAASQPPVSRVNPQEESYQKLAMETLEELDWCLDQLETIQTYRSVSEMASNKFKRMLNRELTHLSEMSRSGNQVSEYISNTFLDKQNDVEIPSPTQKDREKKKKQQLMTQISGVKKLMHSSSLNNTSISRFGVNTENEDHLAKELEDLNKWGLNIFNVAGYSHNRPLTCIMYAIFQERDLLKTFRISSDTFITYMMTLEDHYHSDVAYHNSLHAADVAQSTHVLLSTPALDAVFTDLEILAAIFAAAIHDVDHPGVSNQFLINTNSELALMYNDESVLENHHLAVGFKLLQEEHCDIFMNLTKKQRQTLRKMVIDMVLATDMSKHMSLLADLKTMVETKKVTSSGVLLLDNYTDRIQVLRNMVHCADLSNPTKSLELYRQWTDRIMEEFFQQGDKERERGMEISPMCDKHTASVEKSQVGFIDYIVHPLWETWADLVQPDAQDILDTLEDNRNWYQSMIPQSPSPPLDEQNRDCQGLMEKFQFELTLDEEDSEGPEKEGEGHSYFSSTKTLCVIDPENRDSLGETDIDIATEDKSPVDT
Sequence of Cytochrome P450 2C19 (Homo sapiens) (P33261 whole entry, looked up): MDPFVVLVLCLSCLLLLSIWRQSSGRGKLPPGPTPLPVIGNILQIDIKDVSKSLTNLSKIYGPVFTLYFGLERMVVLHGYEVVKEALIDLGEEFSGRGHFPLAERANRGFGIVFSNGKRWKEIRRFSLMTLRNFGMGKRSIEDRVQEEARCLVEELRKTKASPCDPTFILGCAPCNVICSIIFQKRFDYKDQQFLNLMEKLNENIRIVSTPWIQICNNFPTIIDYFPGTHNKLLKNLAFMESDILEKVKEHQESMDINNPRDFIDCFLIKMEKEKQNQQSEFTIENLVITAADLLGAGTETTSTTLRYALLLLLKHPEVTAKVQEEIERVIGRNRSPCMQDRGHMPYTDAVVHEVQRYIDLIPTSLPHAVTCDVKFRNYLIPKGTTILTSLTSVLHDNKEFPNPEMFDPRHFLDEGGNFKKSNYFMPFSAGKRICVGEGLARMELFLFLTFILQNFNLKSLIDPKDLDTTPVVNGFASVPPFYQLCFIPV
Sequence of Cytochrome P450 2C9 (Homo sapiens) (P11712 whole entry, looked up): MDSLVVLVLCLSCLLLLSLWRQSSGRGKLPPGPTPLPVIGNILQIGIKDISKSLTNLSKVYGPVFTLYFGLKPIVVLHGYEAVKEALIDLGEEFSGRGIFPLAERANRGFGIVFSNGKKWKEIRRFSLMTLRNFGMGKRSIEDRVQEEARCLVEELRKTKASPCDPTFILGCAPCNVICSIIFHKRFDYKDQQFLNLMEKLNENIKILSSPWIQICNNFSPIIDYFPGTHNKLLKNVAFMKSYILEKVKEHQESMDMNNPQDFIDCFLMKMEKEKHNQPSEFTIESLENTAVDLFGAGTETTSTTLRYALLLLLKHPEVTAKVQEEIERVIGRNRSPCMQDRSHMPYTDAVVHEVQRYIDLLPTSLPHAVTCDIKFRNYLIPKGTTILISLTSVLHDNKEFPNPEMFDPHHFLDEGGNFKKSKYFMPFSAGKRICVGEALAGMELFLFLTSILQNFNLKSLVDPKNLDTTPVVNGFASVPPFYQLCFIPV

SMILES	Potency [1] [µM]	Potency [2]	activity, negative = inhibition [3]	Potency [4] [µM]	Potency [5] [µM]	Potency [6]	Potency [7]	Potency [8]	Potency [9]	outcome [10]	activity change, negative = inhibition [11] [%]	Potency [12]	Potency [13]	Potency [14]	Potency [15]	outcome [16]
Cn1c(=O)c(-c2ccc(Cl)cc2)nc2cnc(Oc3ccccc3)nc21	> 11.4	0.2 µM (active)	2.85%	> 9.22	> 46	inactive	inactive	inactive	20 µM (active)	inactive	–	–	–	–	–	–
COCCn1c(=O)c(-c2ccc(OC)cc2)nc2cnc(Oc3cccc(Cl)c3)nc21	> 11.4	6.31 µM (active)	21.8%	> 9.22	> 46	inactive	inactive	–	inactive	inactive	-0.562	0.631 µM (active)	–	–	–	–
COc1ccc(-n2c(=O)c(-c3ccc(Cl)cc3)nc3cnc(N4CCOCC4)nc32)cc1	> 11.4	15.8 µM (active)	88.4% [activator] (active)	> 9.22	> 46	inactive	inactive	–	–	inactive	23.6	–	0.631 µM (active)	–	–	–
COc1ccc(-c2nc3cnc(N(C)C)nc3n(CCc3ccccc3)c2=O)cc1	> 11.4	1.26 µM (active)	121% [activator] (active)	–	> 46	–	inactive	–	–	inactive	–	–	0.794 µM (active)	–	–	–
Cc1cccc(CNc2cc(-c3ccc(N(C)C)cc3)ncn2)c1	> 11.4	1 µM (active)	-19.8%	> 46	> 46	inactive	inactive	6.31 µM (active)	inactive	inactive	-5.57	–	–	3.16 µM (active)	inactive	inactive
CCNc1ncc2nc(-c3ccccc3)c(=O)n(CCc3ccccc3)c2n1	> 11.4	12.6 µM (active)	–	> 9.22	> 46	inactive	inactive	–	inactive	inactive	–	–	1.58 µM (active)	–	–	–
O=C(Oc1ccccc1)N1CCC2(CC1)CCN(c1cccc(-c3ccccc3)c1)CC2	> 11.4	12.6 µM (active)	-5.12%	–	> 46	inactive	inactive	inactive	7.94 µM (active)	inactive	–	–	–	–	–	–
